ELG1 DNA repair – ELG1-dependent DNA repair inhibition. Potency, µM (titrated, usually from 46.1 µM), without a hit: at the top dose activity change, negative = inhibition, hits mostly inhibitors. HEK293T ELG1-luciferase reporter, luminescence, 16 h; DNA damage induced by 5-fluorouridine. hit rate 2.3% among 330,000. AID 504467; further: on the % scale 0 is the no-effect control and ±100 the full control effect; nearly all actives have a fitted effect of over 55% in size
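5-Fluorouridine DNA damage + compound/DMSO, 2,000 cells/well, 16 h, 37 °C/5% CO2. ONE-Glo, 30 min RT, luminescence. Readout = decrease in reporter signal.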
FLuc counter – firefly luciferase modulation, counter-screen for miR-21 project; P08659; purified FLuc, Km substrates, luminescence inhibition; Potency, µM (top dose mostly 57.5 µM), for inactives: top-dose activity change, negative = inhibition, actives largely listed as inhibitors; hit rate 6.9% among 360,000;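 further: plate controls were vehicle for no effect and reference inhibitor for full effect; nearly all actives have a fitted effect of over 55% in size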
Target sequence (P08659 whole entry, looked up): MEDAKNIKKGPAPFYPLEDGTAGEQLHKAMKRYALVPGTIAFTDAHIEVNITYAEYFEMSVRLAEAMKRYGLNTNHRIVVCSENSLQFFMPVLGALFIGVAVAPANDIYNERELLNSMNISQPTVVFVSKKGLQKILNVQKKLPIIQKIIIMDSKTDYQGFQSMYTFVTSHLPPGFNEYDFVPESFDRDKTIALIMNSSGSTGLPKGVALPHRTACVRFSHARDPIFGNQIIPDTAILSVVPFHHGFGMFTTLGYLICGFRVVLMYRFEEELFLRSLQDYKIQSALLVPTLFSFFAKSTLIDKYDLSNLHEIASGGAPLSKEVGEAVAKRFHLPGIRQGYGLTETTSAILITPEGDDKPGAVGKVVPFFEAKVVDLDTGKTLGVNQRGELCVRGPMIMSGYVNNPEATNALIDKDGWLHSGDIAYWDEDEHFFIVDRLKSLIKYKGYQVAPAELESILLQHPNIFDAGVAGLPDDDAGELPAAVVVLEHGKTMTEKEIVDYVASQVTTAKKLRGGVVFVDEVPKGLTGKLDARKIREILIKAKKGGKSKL
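Purified P. pyralis luciferase, 10 nM final, with Km-level 10 uM D-luciferin and 10 uM ATP in 50 mM Tris acetate pH 7.5, 10 mM Mg acetate, 0.01% Tween-20, 0.05% BSA; 6-point qHTS titration about 60 µM downward; luminescence read.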
SMN2 splice enh – SMN2 splice variant enhancement; HEK293 SMN2-luciferase splicing reporter, luminescence, 30-36 h; Potency, µM (doses to about 46.1 µM), without a hit: at the highest dose activity change, positive = activation, usual class: activators; hit rate 2.8% among 210,000; further: % of control where 0% means no effect; nearly all actives have a fitted effect of over 55% in size
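HEK293 cells carry an SMN2 […]–luciferase reporter in which exon 7 inclusion puts luciferase in frame. Cells were plated 10-12 h before compound addition, then incubated 30-36 h at 37C. ONE-Glo luminescence was read; sodium butyrate at 4.5 mM final served as control.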
ELG1 genotox – inducers of genotoxicity in HEK293T ELG1-luciferase cells | HEK293T ELG1-luciferase reporter, luminescence, 16 h | Potency, µM (titrated, usually from 46 µM), for the others: at the top dose activity change, positive = activation, usual class: activators | hit rate 1.3% among 330,000; further: % of control where 0% means no effect; nearly all actives have a fitted effect of over 60% in size
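After overnight (16 hr) compound treatment at 37 °C, ELG1-luciferase HEK293T cells were lysed with ONE-Glo; luminescence quantified 30 min later at room temperature.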
Rab9 promoter act – activators of Rab9 promoter | Huh7 Rab9 promoter-luciferase reporter, luminescence, 24 h | Potency, µM (highest dose often 9.22 µM), inactives show top-dose activation, negative = inhibition, actives largely listed as activators | hit rate 2.8% among 320,000; further: % of control where 0% means no effect; nearly all actives have a fitted effect of over 60% in size
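Luminescence from Amplite-detected luciferase (10 minutes, ambient) reports Rab9 promoter activation. Before that, stable Rab9-luciferase Huh7 cells (1500/well, reduced-serum OP-MEM I plus 10% FBS) were exposed to compound for 24 hours at 37C.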
NPC1 prom act – NPC1 promoter activation; Huh7 NPC1 promoter luciferase reporter, 24 h; Potency, µM (highest dose often 9.22 µM), without a hit: top-dose activation, usual class: activators; hit rate 2.4% among 320,000; AID 485313; further: % of control where 0% means no effect; nearly all actives have a fitted effect of over 60% in size
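Readout is luciferase luminescence, reflecting NPC1 promoter activation in stably transfected Huh7 cells after 24 h compound exposure at 37 °C in reduced-serum medium with 10% FBS.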
* marks the source's active call; other numbers are inactive results; ? = inconclusive; nt = not tested or not shown; [ ] = dose if it differs, or a comment. Shown are actives, neighbours in structure and some others; about 9.4% of the full set was active somewhere. The call rests on the fitted dose curve; in most records, active means well fitted curve in the direction sought with a large enough effect; inconclusive means small, poorly fitted or top-dose-only effect, or another doubt; inactive means no such curve, though single readings can be large; an effect the other way counts as inactive or inconclusive. Potency means the concentration at half of the fitted maximal effect.

SMILES	ELG1 DNA repair	FLuc counter	SMN2 splice enh	ELG1 genotox	Rab9 promoter act	NPC1 prom act
Cc1cccc(-c2cc3c(N=O)c4ccccc4c-3n[nH]2)c1	?	0.536µM*	3.16µM*	?	1.26µM*	0.708µM*
Cc1ccc(O)c(C(=O)c2cnc3c(c2)COc2ccccc2-3)c1	16.4µM*	-14.1%	-40.8%	-11.1%	0.2%	1.9%
CCOC(=O)Cc1csc(NC(=O)C(NC(=O)C2CCC(C)CC2)C(C)C)n1 (centres undefined)	8.2µM*	1.8%	nt	-5.6%	-22.0%	-8.9%
O=C(COc1ccc(Cl)cc1)Nc1ccc(-c2nc3ccccc3s2)c(O)c1	nt	-7.7%	21.3%	nt	nt	nt
Cc1cccc(N2CCN(C(=O)c3cc4c(=O)[nH]c5ccc(C)cc5c4s3)CC2C)c1 (centres undefined)	nt	-7.2%	-9.1%	nt	nt	nt
C/C(=N\Nc1ccccn1)c1ccc(C(C)C)cc1	?	9.53µM*	?	12.7%	?	?
COc1cccc(CN2CCN(CC(=O)Nc3ccccc3Cl)CC2)c1	13µM*	-1.0%	-19.6%	-1.4%	5.8%	1.3%
COc1ccccc1NC(=O)c1ccccc1C(=O)O	12.2%	-3.5%	6.4%	2.0%	1.4%	-2.5%
Cc1ccc(CNC(=O)CN2C(=O)COc3ccc(S(=O)(=O)N4CCC(C)CC4)cc32)cc1	nt	-13.1%	17.9%	nt	nt	nt
CCc1ccc(OCC(=O)O/N=C(\N)c2ccccn2)cc1	?	9.53µM*	nt	7.3µM*	3.16µM*	3.16µM*
O=C(Nc1cc2c3c(c1)CC(=O)N3CCC2)c1ccc(Cl)cc1	?	15.1µM*	nt	?	-4.0%	12.6%
CCc1c(C)nc2ncnn2c1N1CCC(C(=O)Nc2ccc(C)cc2)CC1	?	1.1%	-54.6%	-15.8%	-9.6%	-8.4%
O=C(Nc1cccc(F)c1)N1CC2(CCN(C(=O)c3cc(C(F)(F)F)cc(C(F)(F)F)c3)CC2)C1	nt	nt	-7.7%	nt	nt	nt
CCn1cc(CN2CCCC(C(=O)Nc3ccc(-c4nc5ccccc5[nH]4)cc3)C2)c(C)n1 (centres undefined)	20.3%	?	nt	-4.8%	25.1%	12.0%
CCN(CC)c1ccc(-c2nnc(SCC(=O)N(CCOC)c3c(N)n(CC(C)C)c(=O)[nH]c3=O)o2)cc1	-26.0%	6.75µM*	nt	0.1%	-1.4%	-2.6%
CCCCCNc1nc(-c2ccccc2)cs1	?	1.9µM*	20.2%	7.31µM*	2.82µM*	3.98µM*
COc1ccc(OC)c(C2CC(=O)N(c3cccc(C)c3)C3=C2C(=O)OC3)c1 (centres undefined)	nt	-4.3%	11.4%	nt	nt	nt
COc1cc(/C=N/Nc2nn3cnnc3c3ccccc23)ccc1O	?	2.69µM*	10.0%	0.8%	7.8%	13.6%
Cc1ccccc1Cc1c(C)nc2nc(SCC(=O)N(C)c3ccccc3)nn2c1C	nt	0.9%	nt	nt	nt	nt
CC(NC(=O)c1ccc(NC(=O)c2nsc3ccccc23)cc1)c1ccccc1 (centres undefined)	nt	3.01µM*	nt	nt	nt	nt
COCCN(C(=O)COC(=O)/C=C/c1nc2ccccc2s1)c1c(N)n(Cc2ccccc2)c(=O)[nH]c1=O	?	21.3µM*	nt	-22.3%	-2.1%	2.2%
O=Nc1c2cc(-c3ccccc3)[nH]nc-2c2ccccc12	?	0.426µM*	0.501µM*	?	?	3.16µM*
COc1ccc(CNC(=O)CCS(=O)(=O)c2cc(Br)cc3c2N(C(=O)C2CC2)CC3)cc1	nt	2.2%	11.0%	nt	nt	nt
COc1cccc(/C=N/Nc2nc(Nc3ccccc3)nc(-n3nc(C)cc3C)n2)c1O	2.59µM*	6.01µM*	-7.8%	-24.7%	-38.6%	-2.8%
COc1ccc(-c2onc(C)c2C)cc1S(=O)(=O)Nc1cc(Cl)ccc1C	nt	-16.7%	nt	nt	nt	nt
O=C(O)c1ccc(CN2C(=O)c3ccc(C(=O)O)cc3C2=O)cc1	23.8%	0.9%	nt	1.4%	-1.9%	1.1%
Cc1ccc(-c2nnc(-c3cccc(NC(=O)c4cccs4)c3)o2)cc1	?	2.69µM*	-14.0%	-6.0%	1.8%	28.6%

Screening data from PubChem.
